# IL1B secr inh: inflammasome signaling inhibition, IL-1 beta readout | THP-1 LPS/ATP IL-1B secretion, AlphaLISA, 16 h; hits give low values | activity change, % at 57.5 µM | hit rate 4.7% among 360,000 | AID 743279; in the data active means activity change below about -50%; inconclusive means mostly about -30% to -49%; further: on the % scale 0 is the no-effect control and ±100 the full control effect
#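 Secreted IL-1B measured by AlphaLISA bead assay after 16 h compound exposure of THP-1 cells; compounds (final up to 57.5 uM) added 1 h before LPS (250 ng/mL) and ATP (1.25 mM) stimulation; lower signal means less secretion.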
# DT40 TDP1 CPT: growth inhibition of DT40 Tdp1-/-;hTDP1 cells with camptothecin (screen for TDP1 inhibitors); Potency, µM (titrated, usually from 46.2 µM), for the others: at the top dose activity change, negative = growth inhibition, most hits filed as inhibitors; hit rate 12% among 420,000; chicken DT40 Tdp1-/-;hTDP1 cells + 20 nM CPT, ATP luminescence, 48 h; further: potency means the concentration at half of the fitted maximal effect; on the % scale 0 is the no-effect control and ±100 the full control effect; nearly all actives have a fitted effect of over 55% in size
#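 Chicken DT40 Tdp1-/- cells stably complemented with human TDP1 were seeded at 400 cells/well in medium containing 20 nM camptothecin, exposed to pin-transferred compounds, and grown at 37 °C for at least 48 hr. Viability was read as ATP luminescence.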
# TDP1 inh: TDP1 (human) enzyme inhibition; Q9NUW8; recombinant TDP1, AlphaScreen DNA substrate cleavage; Potency, µM (highest dose often 130 µM), for inactives: at the top dose activity change, negative = inhibition, hits mostly inhibitors; hit rate 0.28% among 350,000; further: potency means the concentration at half of the fitted maximal effect; on the % scale 0 is the no-effect control and ±100 the full control effect; nearly all actives have a fitted effect of over 40% in size
# Target sequence (Q9NUW8 whole entry, looked up): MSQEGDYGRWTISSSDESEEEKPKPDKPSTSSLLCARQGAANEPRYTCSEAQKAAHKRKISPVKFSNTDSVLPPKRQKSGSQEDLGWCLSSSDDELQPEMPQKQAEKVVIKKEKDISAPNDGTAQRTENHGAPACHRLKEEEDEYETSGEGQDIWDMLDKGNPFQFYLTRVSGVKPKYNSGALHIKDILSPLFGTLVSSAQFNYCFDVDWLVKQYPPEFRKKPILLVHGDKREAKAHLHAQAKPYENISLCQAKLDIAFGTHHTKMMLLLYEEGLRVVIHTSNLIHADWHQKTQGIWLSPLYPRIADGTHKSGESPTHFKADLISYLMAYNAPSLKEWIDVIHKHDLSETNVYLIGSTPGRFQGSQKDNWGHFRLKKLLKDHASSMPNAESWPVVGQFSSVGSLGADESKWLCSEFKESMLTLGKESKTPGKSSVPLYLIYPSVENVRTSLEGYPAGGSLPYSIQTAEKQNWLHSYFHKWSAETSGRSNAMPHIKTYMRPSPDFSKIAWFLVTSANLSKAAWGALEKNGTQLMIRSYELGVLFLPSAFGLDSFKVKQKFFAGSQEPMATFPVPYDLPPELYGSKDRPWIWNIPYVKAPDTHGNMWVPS
#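 E. coli-derived human Tdp1, 1 nM final. Cpd preinc 15 min RT; substrate 15 nM final, 5 min RT; AS bead mix 10 ug/ml final, 10 min RT. Signal loss = tyrosine-FITC cleavage. No-enzyme wells = max signal.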
# DT40 TDP1 no CPT: qHTS for Inhibitors of human tyrosyl-DNA phosphodiesterase 1 (TDP1): qHTS in cells in absence of CPT | Potency, µM (doses to about 46.2 µM), without a hit: at the highest dose activity change, negative = growth inhibition, actives largely listed as inhibitors | DT40 Tdp1-/- hTDP1 cells, no CPT, ATP luminescence, 48 h | AID 686978, 2013 | hit rate 15% among 420,000; further: potency means the concentration at half of the fitted maximal effect; on the % scale 0 is the no-effect control and ±100 the full control effect; nearly all actives have a fitted effect of over 55% in size
#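 Growth kinetics read by CellTiter-Glo luminescence after ≥48 hr at 37 °C. Cells: DT40 Tdp1-/- stably carrying human TDP1, 400 per well, compound exposure in the absence of CPT (DMSO vehicle).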
# TGFb SMAD3 inh: inhibitors of TGF-b signaling; HepG2 CAGA-GFP TGF-b/SMAD3 reporter, GFP fluorescence, 18 h; TGF-beta stimulated, 500 pg/mL final; Potency, µM (titrated, usually from 46.1 µM), for the others: at the top dose activity, negative = inhibition, most hits filed as inhibitors; hit rate 1.2% among 410,000; AID 588855; further: potency means the concentration at half of the fitted maximal effect; on the % scale 0 is the no-effect control and ±100 the full control effect; nearly all actives have a fitted effect of over 65% in size
#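 Cell-based qHTS in HEPG2 carrying a CAGA-GFP Smad reporter; compounds added before 500 pg/mL final TGF-beta, 18 h incubation at 37 degrees C, GFP fluorescence quantified per cell by imaging cytometry.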
# HepG2 tox: HepG2 cytotoxicity, counter-screen for TGF-b inhibitors; HepG2 CAGA-GFP viability, ATP luminescence, 18 h; Potency, µM (highest dose often 46.1 µM), for the others: at the top dose activity change, negative = cytotoxicity, usual class: cytotoxic; hit rate 0.76% among 410,000; further: potency means the concentration at half of the fitted maximal effect
#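 HepG2 CAGA-GFP cells (1000/well, DMEM with 1% FBS) received compound, then TGF-beta at 500 pg/mL final, and were incubated 18 hours at 37 degrees C. Viability was read by CellTiter-Glo luminescence. Media-only wells were set as complete cell-killing and DMSO as no toxicity.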
# * marks the source's active call; other numbers are inactive results; ? = inconclusive; nt = not tested or not shown; [ ] = dose if it differs, or a comment. This is a sample that favours compounds with a hit; in the whole collection about 18% have one here. Unless noted, the call rests on the fitted dose curve; in most records, active means well fitted curve in the direction sought with a large enough effect; inconclusive means small, poorly fitted or top-dose-only effect, or another doubt; inactive means no such curve, though single readings can be large; an effect the other way counts as inactive or inconclusive.
SMILES,IL1B secr inh,DT40 TDP1 CPT,TDP1 inh,DT40 TDP1 no CPT,TGFb SMAD3 inh,HepG2 tox
O=C(Nc1cc(Cl)cc(Cl)c1)C1CC(=O)N(C2CCCC2)C1 (configuration not stated),?,?,nt,?,?,10µM*
CCOC(=O)C1CCCN(S(=O)(=O)c2cc3c(cc2C)NC(=O)CO3)C1 (configuration not stated),nt,-23.3%,-3.9%,?,-3.4%,-7.2%
Cc1nn(C)c(C(=O)Nc2c(C)nn(Cc3c(F)c(F)c(F)c(F)c3F)c2C)c1Br,35.0,8.2µM*,3.0%,3.66µM*,0.0%,6.4%
COc1ccccc1NC(=S)NNC(=O)c1ccccc1Br,77.4,16.4µM*,9.3%,13µM*,-5.2%,-1.1%
COc1ccccc1N1CCN(C(=O)C2CCN(C(=O)c3ccc(C(C)(C)C)cc3)CC2)CC1,-8.3,?,3.8%,?,-15.1%,-35.4%
Cc1ccc(S(=O)(=O)NCCC(=O)NCCc2ccccc2)cc1,3.5,-9.3%,nt,-36.2%,-1.0%,0.6%
Cc1cc(C)nc(-n2nc(C)c(Br)c2Nc2ccc(Br)cc2)n1,?,?,2.3%,?,0.9%,-29.4%
CCCCCC(=O)N1C[C@H](n2cc(-c3ccc(F)cc3)nn2)[C@@H](O)C[C@@H]1c1ccc(C)cc1,?,?,nt,?,?,-78.0%
O=C(Nc1ccccc1)N1CCC(C(=O)N2CCCC(C(F)(F)F)C2)CC1 (configuration not stated),-3.8,3.4%,4.2%,-18.4%,-5.4%,-4.0%
Cc1ccc(OCc2cc(=O)n3ccsc3n2)c(NC(=O)c2ccco2)c1,nt,3.2%,0.0%,1.5%,-10.6%,-12.3%
CC(C)NC(=O)c1ccc2c3n(nc2c1)-c1ccccc1CO3,0.0,?,1.2%,20.6µM*,-18.2%,-60.7%
CCN(CC)C(=O)Cn1cc(SCC(=O)Nc2ccc(C)cc2)c2ccccc21,nt,?,7.7%,25.9µM*,?,-10.7%
CCOC(=O)C1=C(C)NC2=C(C(=O)C(C(=O)OCC)C(c3ccco3)C2)C1c1ccccn1 (configuration not stated),4.5,-27.6%,4.7%,?,13.5%,-1.4%
Cc1cc(C(=O)CCl)c(C)n1-c1ccon1,-95.0*,2.31µM*,1.3%,2.91µM*,?,-89.3%
CCCCC[C@@H](C)N1C[C@@H](COCc2ccccc2)Oc2cc(N3CCC[C@H]3C(N)=O)ccc2S1(=O)=O,-29.5,?,nt,16.4µM*,nt,nt
CC(=O)Nc1ccc(S(=O)(=O)N(CC(=O)Nc2cc(C)on2)Cc2ccc(F)cc2)cc1,0.0,?,5.6%,?,-3.3%,6.0%
C=CCNc1cc(C(F)(F)F)nc(-c2ccccn2)n1,-5.2,18.4µM*,4.0%,?,-14.0%,7.5%
O=C(Cn1nc(-c2cccc(Cl)c2)ccc1=O)NCC1COCCO1 (configuration not stated),-18.6,9.4%,-0.5%,-17.3%,9.7%,8.7%
CCOC(=O)N1CCc2c(sc3c2c(=O)n(Cc2ccccc2)c(=O)n3CC(=O)Nc2ccc(C)c(C)c2)C1,nt,4.9%,6.4%,2.2%,6.1%,-2.9%
Cc1ccc2oc(=O)c3cc(C(=O)NCCCN4CCN(C)CC4)sc3c2c1,-12.3,?,1.3%,?,12.4%,2.5%
COc1ccc(C(C(=O)NC2CCCCC2)N(Cc2cccs2)C(=O)Cc2c[nH]c3ccccc23)cc1 (configuration not stated),-58.5*,4.61µM*,5.0%,18.4µM*,?,1.8%
CCCCn1c(N)c(N(CCOC)C(=O)CC2CCCCC2)c(=O)[nH]c1=O,12.5,-17.2%,nt,2.2%,5.7%,-1.9%
C[C@H](CSC(=O)c1ccccc1)C(=O)N1C[C@@H](Sc2ccccc2)C[C@H]1C(=O)O,nt,-0.8%,nt,-7.6%,nt,nt

# High-throughput results deposited in PubChem BioAssay by National Center for Advancing Translational Sciences (NCATS).
